Consider 35 compounds from PubChem BioAssay (NCI).

The structures appear in SMILES notation. The panel holds about 83,000 compounds, 20% with a hit somewhere; the sample as a whole holds those more often.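 Growth was measured after 48 h exposure to one concentration of compound in 96-well plates. Values under 10 count as active.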 Values without a mark were called inactive. Active and inactive are the calls of the source.

The subject of this assay is NCI-H460 lung. As to the kind of experiment: NCI-60 one-dose screen, 48 h (100 = growth as untreated, 0 = no growth, -100 = all killed). Conditions: 10 µM.
Regarding `CCNc1nc2c(cnn2C)c(=O)[nH]1`, the growth is 108%.
For the compound `CC(=O)/C(Cc1ccccc1)=N/O`, the growth was 105%.
As for `O=[N+]([O-])c1ccccc1N=Nc1ccc(O)cc1O`, the figure is 115%.
In the case of `CCn1c(=O)n(C)c2c(=O)n(C)c(=O)n(C)c21`, the growth was 112%.
With `O=P(O)(O)OCC(O)CO` (stereo not given), the growth is 109%.
In the case of `CCCCCCCCCCC1CO1` (stereo not given), the growth is 105%.
The figure for `CC(=O)OCCO` is 111%; for `CC(=O)OCC(=O)[C@@]1(O)CC[C@H]2[C@@H]3CC[C@@H]4C[C@H](O)CC[C@]4(C)[C@H]3C(=O)C[C@@]21C` it is 108%; for `COc1cc2c3cc1Oc1c(OC)c(OC)cc4c1C(Cc1ccc(O)c(c1)Oc1ccc(cc1)CC3N(C)CC2)N(C)CC4` (stereo not given) it is 2.92% (active).
As for `COc1cccc(/C=N/NC(=S)NC2CC3CCC2C3)c1O` (stereo not given), the figure is 3.68% (active); as for `O=S(=O)(Cc1ccccc1)c1ccccc1`, 112%; as for `COc1cc2nn(-c3ccccc3N)nc2cc1OC`, 102%.
As for `CC1C(=O)c2ccccc2CC1C(=O)O` (stereo not given), the figure is 122%; as for `O=[N+]([O-])c1ccc(S(=O)(=O)NN=C2CCCCC2)cc1`, 121%.
As to `CC(=O)c1ccc(N=C(C#N)C2=C(O)c3ccccc3C2=O)cc1`, the growth is 101%.
The figure for `CNc1nc(NC)c2cn[nH]c2n1` is 109%.
The figure for `CC(=Nc1ccccc1)C1=C(O)C(Cc2cccc(F)c2)NC1=O` (stereo not given) is 6.19% (active); for `CCOC(=O)c1ccc(NC(=S)P(=O)(c2ccccc2)c2ccccc2)cc1` it is 71.3%.
The figure for `CCCC(C)OCC(=O)O` (stereo not given) is 103%; for `O=c1[nH][nH]c(=O)c2cc([N+](=O)[O-])ccc12` it is 111%; for `O=[N+]([O-])c1ccc(N=Nc2ccc(O)c3ccccc23)cc1` it is 30.9%.
Take `CCCCCCCCO`: the growth was 103%.
Regarding `Cn1cnc2nc(Cl)nc(Cl)c21`, the growth was -9.25% (active).
On to `OCC(O)C(O)C(O)C(O)/C=N/O` (stereo not given), for which the growth was 99.8%.
As for `O=C(O)COCC(=O)O`, the figure is 107%; as for `Cc1ccc(S(=O)(=O)O)c(C)c1`, 103%; as for `NC(=S)N/N=C/c1ccc(N)cc1`, 106%.
On to `O=c1[nH]nc(SC2CCCCC2)c(=O)[nH]1`, for which the growth is 104%.
As to `CC1CC(O)C2C3(C)CCCC2(COC3=O)C12CCC1(CCOC1=O)O2` (stereo not given), the growth is 95.4%.
As for `CCOc1ccc(Br)cc1/C=N\N=C\c1cc(Br)ccc1OCC`, the figure is 103%.
With `S=C1CCCCCN1`, the growth was 106%.
Turning to `CC1CCCCN1C(=S)Nc1ccc(S(=O)(=O)N2CCCCC2)cc1` (stereo not given), the growth was 97.1%.
As for `COc1cc(C2c3cc4c(cc3C3OC(=O)C2C3CO)OCO4)cc(OC)c1OC` (stereo not given), the figure is 0.82% (active).
As for `CCCCOC(=O)c1ccc(C(C)C)cc1`, the figure is 109%; as for `NCCCN`, 108%.
